Here are results for 14 compounds from PubChem BioAssay (NCI).

Test systems include RPMI-8226 leukemia; OVCAR-8 ovarian; OVCAR-5 ovarian; OVCAR-4 ovarian; SK-OV-3 ovarian; OVCAR-3 ovarian; HS 578T breast; NCI/ADR-RES ovarian; T-47D breast; IGROV1 ovarian.
Holding throughout (experiment): NCI-60 one-dose screen, 48 h (100 = growth as untreated, 0 = no growth, -100 = all killed)
Holding throughout (conditions): 10 µM unless noted

Compounds without any hit were thinned out: in the full panel of roughly 83,000, 20% have a hit.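 Assay: single dose, 48 h. Readout: percent growth (0 = no net growth; negative = cell death). Active: <10.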 Values without a mark were called inactive. The source made the active and inactive calls.

With `CCCCN(CCCC)CC(CN(CC)CC)OC(=O)Nc1ccccc1` (stereo unspecified), the growth in the test with RPMI-8226 leukemia is 96.7%; in the test on OVCAR-8 ovarian, 106%; in the test on OVCAR-5 ovarian, 76.7%; with OVCAR-4 ovarian, 77.1%; with SK-OV-3 ovarian, 87.4%; with OVCAR-3 ovarian, 108%. Besides, the growth in the test on HS 578T breast is 113%; in the test with NCI/ADR-RES ovarian, 82.4%; with T-47D breast, 92.2%.

`Nc1ccccc1NC(=O)c1ccc(CSc2nc(N3CCOCC3)c3cccn3n2)cc1`: the growth with RPMI-8226 leukemia was -4.81% (active); with OVCAR-8 ovarian, 15.9%; in the test with OVCAR-5 ovarian, 29.5%; in the test on OVCAR-4 ovarian, 42%; with SK-OV-3 ovarian it was 6.2% (active); in the test on OVCAR-3 ovarian, 1.87% (active). Also, the growth in the test with HS 578T breast was 23.1%; in the test with NCI/ADR-RES ovarian it was 3.65% (active); in the test with T-47D breast, -1.13% (active).

Take `O=C(Nc1ccc(S(=O)(=O)NC2CCCCCC2)cc1)C(c1ccccc1)S(=O)(=O)c1ccc(F)cc1` (stereo unspecified): the growth is -23.1% (active) in the test on RPMI-8226 leukemia; 8.45% (active) in the test on OVCAR-8 ovarian; 5.42% (active) with OVCAR-5 ovarian; 4.28% (active) in the test with OVCAR-4 ovarian; 3.67% (active) in the test with SK-OV-3 ovarian; 3.59% (active) in the test with OVCAR-3 ovarian. Besides, the growth in the test on HS 578T breast was -2.41% (active); with NCI/ADR-RES ovarian it was 15.1%; with T-47D breast, 8.11% (active).

Turning to `COc1ccc2cc(/C=C3\N=C(c4cc(OC)c(OC)c(OC)c4)OC3=O)c(OC)nc2c1`, the growth with RPMI-8226 leukemia was 104%; in the test on OVCAR-8 ovarian it was 98.4%; with OVCAR-5 ovarian, 108%; in the test on OVCAR-4 ovarian, 101%; with SK-OV-3 ovarian it was 96.5%; in the test on OVCAR-3 ovarian, 109%. Moreover, the values for the growth in the test on HS 578T breast, in the test with NCI/ADR-RES ovarian and in the test on T-47D breast were 97.2%, 105% and 96.5%, respectively.

Turning to `O=C1C(=O)c2c(nc3ccc(C(F)(F)F)cn23)-c2ccccc21`, the growth is -26.6% (active) in the test with RPMI-8226 leukemia; -96% (active) in the test with OVCAR-8 ovarian; -78% (active) in the test with OVCAR-5 ovarian; -95.9% (active) with OVCAR-4 ovarian; -99.6% (active) in the test with SK-OV-3 ovarian; -63% (active) with OVCAR-3 ovarian. Also, the growth in the test on HS 578T breast was -15.3% (active); in the test on NCI/ADR-RES ovarian, -14.1% (active); in the test on T-47D breast, -50.6% (active).

Turning to `Cc1[nH]c2ncnc(Oc3ccc(NC(=O)Nc4ccc(Cl)c(C(F)(F)F)c4)cc3)c2c1C`, the growth in the test with RPMI-8226 leukemia is 44.7%; in the test on OVCAR-8 ovarian, 52%; with OVCAR-5 ovarian, 98%; in the test on OVCAR-4 ovarian it was 90.1%; in the test with IGROV1 ovarian, 54.6%; in the test on OVCAR-3 ovarian it was 56.3%. Besides, the growth was 73.8% with HS 578T breast, 64.5% in the test on NCI/ADR-RES ovarian and 36.9% in the test on T-47D breast.

`COc1ccc(/C=C(/C(=O)N2CCN(Cc3ccccc3)CC2)c2cc(OC)c(OC)c(OC)c2)cc1O`: the growth was 66.9% in the test on RPMI-8226 leukemia; 80.1% in the test with OVCAR-8 ovarian; 99.9% in the test with OVCAR-5 ovarian; 90.3% in the test with OVCAR-4 ovarian; 65.5% in the test with SK-OV-3 ovarian; 30.8% with OVCAR-3 ovarian. Moreover, the growth in the test with HS 578T breast is 65.1%; in the test on NCI/ADR-RES ovarian it was 71.7%; with T-47D breast, 77.2%.

On to `COc1ccc(/C=C(/C(=O)N2CCCC2)c2cc(OC)c(OC)c(OC)c2)cc1`, for which the growth in the test with RPMI-8226 leukemia is 8.53% (active); in the test on OVCAR-8 ovarian it was 40%; in the test on OVCAR-5 ovarian it was 63.1%; in the test on OVCAR-4 ovarian, 68.9%; in the test on SK-OV-3 ovarian, 22.3%; in the test on OVCAR-3 ovarian it was 5.36% (active). The values for the growth in the test on HS 578T breast, in the test on NCI/ADR-RES ovarian and with T-47D breast were 27.8%, 22% and 42.4%, respectively.

As to `O=C(Nc1cc(Nc2ncccc2-c2ncnc3nc[nH]c23)ccc1F)c1cc(C(F)(F)F)cc(C(F)(F)F)c1`, the growth with RPMI-8226 leukemia was -13% (active); in the test on OVCAR-8 ovarian, -9.42% (active); in the test with OVCAR-5 ovarian, -41% (active); with OVCAR-4 ovarian it was -48.5% (active); with SK-OV-3 ovarian, -18% (active); in the test with OVCAR-3 ovarian, -1.23% (active). Moreover, the growth is -19.1% (active) in the test on HS 578T breast, -20.8% (active) in the test with NCI/ADR-RES ovarian and 11.1% in the test on T-47D breast.

On to `COc1cc2c(cc1OC)C(Sc1ccc(Cl)cc1)c1c(nc(N)c(C#N)c1N)O2` (stereo unspecified), for which the growth in the test on RPMI-8226 leukemia was -24.2% (active); in the test on OVCAR-8 ovarian, 1.28% (active); in the test with OVCAR-5 ovarian, 10.8%; with OVCAR-4 ovarian, -14.8% (active); in the test on SK-OV-3 ovarian, 56.1%; in the test on OVCAR-3 ovarian, -69.6% (active). The results for the growth with HS 578T breast, in the test with NCI/ADR-RES ovarian and in the test with T-47D breast were 30.8%, 1.5% (active) and -3.7% (active), respectively.

For the compound `O=C(Nc1cccc(-c2cccc(F)c2)c1)C1CCN(Cc2cccc3cccnc23)CC1`, the growth is 19% in the test with RPMI-8226 leukemia; 72% in the test with OVCAR-8 ovarian; 82.9% in the test on OVCAR-5 ovarian; 51.6% with OVCAR-4 ovarian; 68.3% in the test with SK-OV-3 ovarian; 60.8% in the test with OVCAR-3 ovarian. For the same compound, the values for the growth with HS 578T breast, in the test with NCI/ADR-RES ovarian and with T-47D breast were 60.9%, 73% and 29%, respectively.

For `Cc1cc(C)nc(NS(=O)(=O)c2ccc(Nc3ccc4c5c(n(CCCN(C)C)c(=O)c4c3)-c3ccccc3C5=O)cc2)n1`, the growth with RPMI-8226 leukemia is 85.4%; in the test on OVCAR-8 ovarian, 74.4%; in the test on OVCAR-5 ovarian it was 111%; with OVCAR-4 ovarian it was 107%; with SK-OV-3 ovarian, 96.1%; in the test on OVCAR-3 ovarian, 83.7%. Besides, the growth was 93.2% in the test with HS 578T breast, 98.6% in the test on NCI/ADR-RES ovarian and 102% in the test on T-47D breast.

With `Cc1c(O)c(=O)ccn1-c1nc2ccccc2s1`, the growth in the test with RPMI-8226 leukemia is 96.8%; with OVCAR-8 ovarian, 85.4%; in the test with OVCAR-5 ovarian it was 98.7%; in the test with OVCAR-4 ovarian it was 97.7%; with SK-OV-3 ovarian, 99%; in the test on OVCAR-3 ovarian, 100%. Also, the growth was 95% in the test with HS 578T breast, 57.1% with NCI/ADR-RES ovarian and 92.4% in the test with T-47D breast.

On to `COc1cccc(C(=O)OCCn2nc3c4c(cccc42)C(=O)c2ccccc2-3)c1O`, for which the growth was 30% in the test on RPMI-8226 leukemia; 56.7% in the test with OVCAR-8 ovarian; 69.3% in the test on OVCAR-5 ovarian; 59.8% with OVCAR-4 ovarian; 120% in the test with SK-OV-3 ovarian; 3.88% (active) with OVCAR-3 ovarian. Further, the results for the growth in the test on HS 578T breast, with NCI/ADR-RES ovarian and with T-47D breast were 20.1%, 22.5% and 40.8%, respectively.
